Source: PubChem BioAssay (Tox21)
Values without a mark were called inactive. Inconclusive results are not listed. A call without a number means that no potency is given here. The source made the active and inactive calls. Unless noted, calls come from the whole dose curve; as a rule, active = well fitted curve in the direction sought with a large enough effect in the repeat runs; inconclusive = weak or mixed curves; inactive = no such curve, though single readings can be large; an effect the other way counts as inactive or inconclusive.

Tests used:
[1] = target: Thyrotropin receptor (Homo sapiens) (UniProt P16473); test: qHTS assay to identify small molecule antagonists of the thyroid stimulating hormone receptor (TSHR) signaling pathway (AID 1259385; calls by dose curve; note: nearly all actives have a fitted effect of over 20% in size)
In short: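 TSHR-HEK293 cells were plated and held 18 h at 37C/5% CO2, then given compound plus Ro20-1724 and stimulated with TSH at 1.5 ng/mL final. After 30 min at room temperature, cAMP was detected with cAMP-d2/anti-cAMP-cryptate (1 h) by fluorescence.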

[2] = target: Progesterone receptor (Homo sapiens) (UniProt P06401); test: qHTS assay to identify small molecule agonists of the progesterone receptor (PR) signaling pathway (AID 1346784; calls by dose curve; note: nearly all actives have a fitted effect of over 30% in size)
In short: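 Fluorescence from LiveBLAzer B/G FRET substrate cleavage (2 hr, RT) reported PR activation in PR-UAS-bla HEK 293T cells treated 16 hr at 37C/5% CO2 with compounds; medium contained 2% charcoal-stripped FBS.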

[3] = target: Progesterone receptor (Homo sapiens) (UniProt P06401); test: qHTS assay to identify small molecule antagonists of the progesterone receptor (PR) signaling pathway (AID 1346795; active = well fitted inhibition curve with a large enough effect in the signal ratio in the repeat runs, not every such curve was filed as active; the % refers to the signal ratio; note: potency is the fitted concentration of half-maximal effect)
In short: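 Fluorescence intensity measured 2 hr after adding beta-lactamase FRET substrate to PR-UAS-bla HEK293T cells that had been co-treated 16 hr with compound and 1 nM R5020 (final concentration) in 2% charcoal-stripped FBS.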

[4] = qHTS assay to identify small molecule antagonists of the progesterone receptor (PR) signaling pathway - cell viability counter screen (AID 1346798); note: nearly all actives have a fitted effect of over 50% in size; note: potency is the fitted concentration of half-maximal effect
In short: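 CellTiter-Glo luminescence; PR-UAS-bla HEK293T, 3,000 cells/well; compound + R5020, 16 hr, 37C/5% CO2; 30 min RT before read.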

[5] = qHTS assay to identify small molecule agonists of the progesterone receptor (PR) signaling pathway - cell viability counter screen (AID 1346799; calls by dose curve; note: nearly all actives have a fitted effect of over 45% in size)
In short: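 In parallel with the beta-lactamase readout, cytotoxicity toward PR-UAS-bla HEK293T cells was measured by CellTiter-Glo luminescence following 16 hr compound incubation in 2% charcoal-stripped FBS medium.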

[6] = qHTS assay to identify small molecule antagonists of the TGF-beta/Smad signaling pathway - cell viability counter screen (AID 1346824); note: nearly all actives have a fitted effect of over 50% in size
In short: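 SBE-bla HEK 293T cells were plated overnight at 37 C, then given compounds in DMSO plus TGF-beta1 (added as 0.25 ng/mL solution) for 5 hr. After the bla read, CellTiter-Glo was added to the same wells and luminescence read after 30 min at room temperature.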

[7] = qHTS assay to identify small molecule agonists of the TGF-beta/Smad signaling pathway - cell viability counter screen (AID 1346829); note: top concentration of the series differs between compounds; nearly all actives have a fitted effect of over 45% in size
In short: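 Same-well cytotoxicity: CellTiter-Glo added after the 2 hr room-temperature beta-lactamase substrate step, luminescence measured 30 min later; cells had 5 hr of compound at 37 C.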

[8] = qHTS assay to identify small molecule agonists of the TGF-beta/Smad signaling pathway (AID 1346859; active = well fitted activation curve with a large enough effect in the signal ratio in the repeat runs, not every such curve was filed as active; the % refers to the signal ratio; note: series mostly up to about 77 µM)
In short: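 After overnight seeding, SBE-bla HEK 293T cells are dosed with compounds in DMSO and kept 5 hr at 37 C, 5% CO2. LiveBLAzer-type FRET substrate is then applied for 2 hr at room temperature.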

[9] = target: Thyrotropin-releasing hormone receptor (Homo sapiens) (UniProt P34981); test: qHTS assay to identify small molecule antagonists of the thyrotropin-releasing hormone receptor (TRHR) signaling pathway (AID 1346877; active = well fitted inhibition curve with a large enough effect in the repeat runs, not every such curve was filed as active; note: series mostly up to about 51 µM)
In short: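 Following an 18 h incubation at 37 °C and a 2 h calcium dye load, TRHR-HEK293 cells were exposed to compound (5 min, room temperature) and challenged with TRH, 1 nM final.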

[10] = target: Thyrotropin-releasing hormone receptor (Homo sapiens) (UniProt P34981); test: qHTS assay to identify small molecule agonists of the thyrotropin-releasing hormone receptor (TRHR) signaling pathway (AID 1346891; calls by dose curve;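 note: HEK293 cells expressing TRHR with calcium dye readout; series mostly up to about 58 µM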)
In short: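 Compounds were tested as agonists at 15 concentrations, in triplicate, on TRHR-Hek293 cells; calcium-sensitive dye fluorescence was recorded for 3 min following addition.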

[11] = Human pregnane X receptor (PXR) small molecule agonists, qHTS cell viability counter screen (AID 1346977); note: nearly all actives have a fitted effect of over 50% in size; note: potency is the fitted concentration of half-maximal effect
In short: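 Viability counter screen: CellTiter-Fluor signal in PXR-Luc HepG2 cells, 24hr compound exposure, 37C, 5% CO2.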

[12] = Caspase-3/7 induction in HepG2 cells by small molecules, qHTS assay (AID 1346978); note: nearly all actives have a fitted effect of over 15% in size
In short: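 Wild-type HepG2 cells (2,000/well) were settled 5 h at 37 C, 5% CO2, then exposed to compounds in DMSO for 17 h. Caspase-3/7 activity was read by luminescence 30 min after adding Caspase-Glo 3/7 reagent at room temperature.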

[13] = Caspase-3/7 induction in CHO-K1 cells by small molecules, qHTS cell viability counter screen (AID 1346979); note: nearly all actives have a fitted effect of over 35% in size; note: potency is the fitted concentration of half-maximal effect
In short: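 Viability readout by fluorescence (CellTiter-Fluor) on wild-type CHO-K1 cells exposed for 16hr at 37C and 5% CO2 to compounds delivered in DMSO; reagent incubated 1hr before reading.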

[14] = Caspase-3/7 induction in CHO-K1 cells by small molecules, qHTS assay (AID 1346980); note: nearly all actives have a fitted effect of over 15% in size
In short: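 Wild-type cells were seeded at 1,500 per well and settled 5 hr at 37 C, 5% CO2, then exposed to DMSO-dissolved compounds for 17 hr. Caspase-Glo 3/7 reagent was added, and luminescence was read after 30min at room temperature.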

[15] = Caspase-3/7 induction in HepG2 cells by small molecules, qHTS cell viability counter screen (AID 1346981); note: nearly all actives have a fitted effect of over 30% in size; note: potency is the fitted concentration of half-maximal effect
In short: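 Viability determined by CellTiter-Fluor fluorescence in HepG2 wells also used for the luminescent Caspase-Glo 3/7 read. Compounds were present for 16 hr at 37 C, 5% CO2 before reagent addition.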

[16] = target: Nuclear receptor subfamily 1 group I member 2 (Homo sapiens) (UniProt O75469); test: Human pregnane X receptor (PXR) small molecule agonists, qHTS assay (AID 1346982); note: nearly all actives have a fitted effect of over 35% in size; note: potency is the fitted concentration of half-maximal effect
In short: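 Compound-induced hPXR transactivation of a CYP3A4 luciferase reporter was scored in HepG2 PXR-Luc cells over 24 hr at 37 C, 5% CO2, by luminescence.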

[17] = qHTS assay to identify small molecule agonists of the estrogen receptor alpha (ER-alpha) signaling pathway in the presence of an antagonist - cell viability counter screen (AID 1259386);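 note: series mostly up to about 92 µM; cells exposed to compounds for 22 h at 37 °C before the viability read; nearly all actives have a fitted effect of over 30% in size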
In short: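 Viability counter screen using VM7Luc4E2 (full-length ER-alpha, four ERE-luciferase). The cells were treated with compounds alongside ICI-182,780 10.0nM for 22hr, and live-cell protease fluorescence was quantified with CellTiter-Fluor.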

[18] = target: Nuclear receptor subfamily 1 group I member 2 (Rattus norvegicus) (UniProt Q9R1A7); test: Rat pregnane X receptor (rPXR) activation by small molecules, qHTS assay (AID 1346983); settings: rPXR luciferase reporter cells, One-Glo luminescence, 24 h; max activation: active compounds read high; note: nearly all actives have a fitted effect of over 20% in size
In short: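 Cell-based rPXR luciferase reporter assay, 2,000 cells per well, rested 5hr at 37 C before compound addition in DMSO, then 24 hr at 37 C. One-Glo reagent was added and luminescence read after 30 min at room temperature.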

[19] = target: Nuclear receptor subfamily 1 group I member 2 (Homo sapiens) (UniProt O75469); test: CYP3A4 induction through human pregnane X receptor (PXR) by small molecules, qHTS assay (AID 1346984); note: nearly all actives have a fitted effect of over 40% in size
In short: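 Readings come from a luciferase reporter: DPX-2 cells, which are HepG2 cotransfected with PXR and a CYP3A4-promoter construct, were exposed to test compounds for 24 h at 37C before One-Glo detection.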

[20] = target: Nuclear receptor subfamily 1 group I member 2 (Homo sapiens) (UniProt O75469); test: Human pregnane X receptor (PXR) activation by small molecules, qHTS assay (AID 1346985); note: nearly all actives have a fitted effect of over 40% in size
In short: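 DPX-2 cells (HepG2 co-transfected with a PXR response element and a CYP3A4-promoter luciferase construct) were seeded at 2,000 per well, rested 5 hr at 37C, then exposed to DMSO-dissolved compounds for 24 hr. Activation was read as luciferase luminescence.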

Sequence of Thyrotropin-releasing hormone receptor (Homo sapiens) (P34981 whole entry, looked up): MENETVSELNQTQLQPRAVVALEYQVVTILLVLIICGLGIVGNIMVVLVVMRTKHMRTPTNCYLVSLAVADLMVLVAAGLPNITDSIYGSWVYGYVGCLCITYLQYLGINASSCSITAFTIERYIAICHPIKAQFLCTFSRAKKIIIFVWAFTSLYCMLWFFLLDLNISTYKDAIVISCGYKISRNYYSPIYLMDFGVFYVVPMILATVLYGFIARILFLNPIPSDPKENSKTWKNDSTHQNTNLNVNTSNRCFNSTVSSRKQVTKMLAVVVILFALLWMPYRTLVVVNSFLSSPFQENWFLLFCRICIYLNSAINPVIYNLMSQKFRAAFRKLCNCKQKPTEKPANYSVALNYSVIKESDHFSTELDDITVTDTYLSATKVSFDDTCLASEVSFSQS
Sequence of Nuclear receptor subfamily 1 group I member 2 (Homo sapiens) (O75469 whole entry, looked up): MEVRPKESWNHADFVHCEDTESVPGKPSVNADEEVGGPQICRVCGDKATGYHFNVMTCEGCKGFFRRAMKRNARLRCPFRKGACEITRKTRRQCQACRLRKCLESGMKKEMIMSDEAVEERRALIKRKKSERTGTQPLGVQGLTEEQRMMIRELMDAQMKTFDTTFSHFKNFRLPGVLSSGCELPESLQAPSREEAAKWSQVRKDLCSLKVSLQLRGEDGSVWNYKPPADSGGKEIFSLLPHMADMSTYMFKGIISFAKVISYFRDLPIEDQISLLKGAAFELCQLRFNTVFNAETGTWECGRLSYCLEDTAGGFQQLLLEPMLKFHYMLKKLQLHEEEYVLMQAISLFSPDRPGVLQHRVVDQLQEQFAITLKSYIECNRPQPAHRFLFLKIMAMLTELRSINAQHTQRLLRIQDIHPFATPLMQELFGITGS
Sequence of Progesterone receptor (Homo sapiens) (P06401 whole entry, looked up): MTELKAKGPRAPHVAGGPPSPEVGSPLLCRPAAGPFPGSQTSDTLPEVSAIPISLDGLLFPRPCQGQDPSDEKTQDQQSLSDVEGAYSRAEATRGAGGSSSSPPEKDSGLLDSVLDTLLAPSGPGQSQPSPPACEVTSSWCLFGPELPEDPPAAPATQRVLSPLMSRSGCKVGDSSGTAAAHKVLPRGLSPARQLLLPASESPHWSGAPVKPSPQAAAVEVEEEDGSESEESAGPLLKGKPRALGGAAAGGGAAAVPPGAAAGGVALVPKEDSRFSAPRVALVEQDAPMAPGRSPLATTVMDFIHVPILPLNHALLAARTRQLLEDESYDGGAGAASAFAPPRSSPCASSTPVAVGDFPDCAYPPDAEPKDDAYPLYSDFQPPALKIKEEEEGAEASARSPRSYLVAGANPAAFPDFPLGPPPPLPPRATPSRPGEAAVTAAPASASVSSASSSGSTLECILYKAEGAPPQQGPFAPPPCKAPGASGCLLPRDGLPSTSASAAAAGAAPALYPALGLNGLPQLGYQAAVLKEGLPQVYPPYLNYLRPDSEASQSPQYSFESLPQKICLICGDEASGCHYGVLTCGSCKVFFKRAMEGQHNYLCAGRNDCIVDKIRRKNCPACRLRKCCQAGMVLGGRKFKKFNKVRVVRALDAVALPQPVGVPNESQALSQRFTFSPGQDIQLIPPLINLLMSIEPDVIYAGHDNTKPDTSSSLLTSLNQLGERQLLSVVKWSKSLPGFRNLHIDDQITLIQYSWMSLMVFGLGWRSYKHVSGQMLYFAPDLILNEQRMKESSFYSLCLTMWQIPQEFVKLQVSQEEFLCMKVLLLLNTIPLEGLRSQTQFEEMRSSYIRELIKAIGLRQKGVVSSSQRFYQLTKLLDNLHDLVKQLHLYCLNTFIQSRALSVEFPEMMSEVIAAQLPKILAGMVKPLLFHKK
Sequence of Thyrotropin receptor (Homo sapiens) (P16473 whole entry, looked up): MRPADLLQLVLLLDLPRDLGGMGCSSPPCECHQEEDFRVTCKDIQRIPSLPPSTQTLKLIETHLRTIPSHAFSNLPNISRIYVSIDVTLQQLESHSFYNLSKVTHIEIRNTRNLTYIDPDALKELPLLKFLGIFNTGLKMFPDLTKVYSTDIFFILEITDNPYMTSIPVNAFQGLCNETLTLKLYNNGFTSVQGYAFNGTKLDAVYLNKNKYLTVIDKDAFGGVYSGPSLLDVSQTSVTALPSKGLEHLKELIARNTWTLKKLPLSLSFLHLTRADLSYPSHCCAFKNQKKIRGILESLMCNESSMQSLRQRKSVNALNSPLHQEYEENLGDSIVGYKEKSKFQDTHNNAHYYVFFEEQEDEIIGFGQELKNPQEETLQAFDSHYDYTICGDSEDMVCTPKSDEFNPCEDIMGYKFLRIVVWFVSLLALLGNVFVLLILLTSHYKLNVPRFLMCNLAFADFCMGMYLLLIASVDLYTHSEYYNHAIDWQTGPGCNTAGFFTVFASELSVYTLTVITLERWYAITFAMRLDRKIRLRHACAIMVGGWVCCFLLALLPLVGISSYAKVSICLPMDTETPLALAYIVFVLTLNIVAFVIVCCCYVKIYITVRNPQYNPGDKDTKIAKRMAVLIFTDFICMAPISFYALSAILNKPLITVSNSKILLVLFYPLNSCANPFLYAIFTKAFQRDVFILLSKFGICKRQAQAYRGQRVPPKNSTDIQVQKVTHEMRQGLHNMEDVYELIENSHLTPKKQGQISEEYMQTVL
Sequence of Nuclear receptor subfamily 1 group I member 2 (Rattus norvegicus) (Q9R1A7 whole entry, looked up): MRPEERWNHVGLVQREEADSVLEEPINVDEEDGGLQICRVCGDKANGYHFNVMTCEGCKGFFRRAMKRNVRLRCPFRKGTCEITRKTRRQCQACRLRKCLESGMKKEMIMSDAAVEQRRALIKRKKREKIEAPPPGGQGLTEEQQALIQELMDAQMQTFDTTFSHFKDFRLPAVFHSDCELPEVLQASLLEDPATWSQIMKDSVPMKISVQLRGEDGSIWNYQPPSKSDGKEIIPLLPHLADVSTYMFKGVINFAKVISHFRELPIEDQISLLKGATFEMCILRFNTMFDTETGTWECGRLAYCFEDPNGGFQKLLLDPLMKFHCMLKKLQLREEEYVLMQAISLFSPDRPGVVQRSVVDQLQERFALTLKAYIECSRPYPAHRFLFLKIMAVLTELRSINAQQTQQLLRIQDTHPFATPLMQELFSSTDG

O=C(CBr)Nc1ccc(Cl)cc1C(=O)c1ccccc1F
Potency [1]: inactive
Potency [2]: inactive
Potency [3]: 21.1 µM (active)
Potency [4]: inactive
Potency [5]: inactive
Potency [6]: inactive
Potency [7]: inactive
outcome [8]: inactive
Potency [9]: inactive
Potency [10]: inactive
Potency [11]: inactive
Potency [12]: inactive
Potency [13]: inactive
Potency [14]: inactive
Potency [15]: inactive

Cc1ccc(N)cc1C
Potency [1]: inactive
Potency [2]: inactive
Potency [3]: inactive
Potency [4]: inactive
Potency [5]: inactive
Potency [6]: inactive
Potency [7]: inactive
outcome [8]: inactive
Potency [9]: inactive
Potency [10]: inactive
Potency [11]: inactive
Potency [12]: inactive
Potency [13]: inactive
Potency [14]: inactive
Potency [15]: inactive
Potency [16]: 49 µM (active)

O=C(N[C@H](c1ccccc1)[C@@H]1CN2CCC1CC2)c1c(Cl)ccc(C(F)(F)F)c1Cl
Potency [1]: inactive
Potency [17]: inactive
Potency [2]: inactive
Potency [6]: inactive
Potency [7]: inactive
Potency [11]: 49.3 µM (active)
Potency [13]: 78.1 µM (active)
Potency [15]: 55.3 µM (active)
Potency [16]: inactive

Cn1sc(Cl)cc1=O
Potency [1]: inactive
Potency [2]: inactive
Potency [3]: inactive
Potency [4]: inactive
Potency [6]: inactive
Potency [7]: inactive
outcome [8]: inactive
Potency [9]: inactive
Potency [10]: inactive
Potency [11]: inactive
Potency [13]: inactive
Potency [14]: inactive
Potency [15]: inactive
Potency [16]: inactive
max activation [18]: -5.85%
Potency [19]: inactive
Potency [20]: inactive

CC(C)(C)C(O)C(Oc1ccc(Cl)cc1)n1cncn1 (centres undefined)
Potency [1]: inactive
Potency [17]: inactive
Potency [4]: 54.5 µM (active)
Potency [6]: inactive
Potency [7]: inactive
outcome [8]: inactive
Potency [9]: inactive
Potency [10]: inactive
Potency [11]: inactive
Potency [12]: inactive
Potency [13]: inactive
Potency [14]: inactive
Potency [15]: inactive
Potency [16]: 4.33 µM (active)

S=C=NCc1ccccc1
Potency [1]: inactive
Potency [17]: inactive
Potency [5]: inactive
Potency [6]: inactive
Potency [7]: inactive
outcome [8]: inactive
Potency [9]: inactive
Potency [10]: inactive
Potency [11]: inactive
Potency [12]: inactive
Potency [13]: inactive
Potency [14]: inactive
Potency [16]: 61.8 µM (active)

CCOc1nc(F)cc2nc(S(=O)(=O)Nc3c(Cl)cccc3Cl)nn12
Potency [1]: inactive
Potency [2]: inactive
Potency [3]: inactive
Potency [4]: inactive
Potency [5]: inactive
Potency [6]: inactive
Potency [7]: inactive
outcome [8]: inactive
Potency [9]: inactive
Potency [10]: inactive
Potency [11]: inactive
Potency [12]: inactive
Potency [13]: inactive
Potency [14]: inactive
Potency [16]: inactive
